# Reference: PubChem BioAssay AID504558 (Broad Institute, 2011)
# Among all 350,000 compounds or so, about 2,400 (0.69%) were called active. Only a selection was taken, and actives are over-represented in it overall. Unmarked numbers belong to inactive results. Rule as the data show it: active = inhibition above about 41%; inconclusive = no clear call, values can overlap the other calls; inactive = below that.
# Experiment: EBV LMP1-driven NF-kappaB luciferase reporter inhibitors, primary screen, cell-based, luminescence, single point (AID 504558);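 also: 0% = neutral control wells and 100% = reference inhibitor control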
# Settings: LMP1-induced NF-kappaB luciferase reporter cells, at 12.5 µM, active compounds read high
row,Compound,inhibition
1,CC(C)c1cc(C(=O)NC2CCCCCC2)c2ccccc2n1,-2.77%
2,O=C(Nc1ccc([N+](=O)[O-])cc1)C1CC12CCC2 (stereo unspecified),-7.83%
3,Cc1cccn2c(=O)c3cc(C(=O)NC4CCCCC4)sc3nc12,-2.71%
4,CN1OC[C@@H]2CN(C(=O)c3ccc(-c4ccccc4)cc3)[C@H](c3ccc(-c4cccc(F)c4)cc3)C[C@@H]21,-3.6%
5,O=C(Nc1nc2ccc([N+](=O)[O-])cc2s1)c1ccc(S(=O)(=O)N2CCCc3ccccc32)cc1,52.5% (active)
6,Cc1ccc(C(=O)OCC(=O)NC2CCCCCCC2)cc1C,7.43%
7,CCc1c(N=O)c(-c2ccccc2)n(O)[n+]1[O-],-1.78%
8,O=C(CSCc1ccc(Br)cc1)Nc1ccc(S(=O)(=O)N2CCCCCC2)cc1,-7.38%
9,CC(Sc1ccc(S(=O)(=O)N2CCN(C)CC2)cn1)C(=O)NC1CCCC(C)C1C (stereo unspecified),-17.5%
10,O=C(Nc1ccccc1Cl)/C(Cl)=C(\Cl)S(=O)c1ccccc1 (stereo unspecified),69.1% (active)
11,CC1=C(C(=O)N(C)C)CC(CC(=O)NCCc2ccccn2)C(=O)N1CCC1=CCCCC1 (stereo unspecified),1.75%
12,COc1ccc(-c2c(C#N)cnc(C)c2C)c(O)c1OC,-4.81%
13,CCOc1cccc(/C=C/c2ccc3ccccc3n2)c1OC(C)=O,17.6%
14,CC(=O)NNC(=O)c1csc(Cc2c(Cl)sc3ccc(Cl)cc23)n1,8.06%
15,COc1ccc(CNc2nccs2)cc1,8.57%
16,COc1cnc(-c2ccccn2)nc1Oc1ccc(C(C)(C)C)cc1,-4.07%
17,Brc1ccc2ncnc(NCc3cccnc3)c2c1,27.2%
18,COCCCn1c(=O)/c(=C/c2ccccc2OC(C)C)s/c1=C(\C#N)C(=O)Nc1ccc(C(=O)O)cc1,4.37%
19,CC1(C)CC(=O)C=C(N2CCOCC2)C1,7.14%

row,Compound,inhibition
1,C[C@H](CO)N1C[C@H](C)[C@@H](CN(C)C(=O)c2cccc(F)c2)Oc2cc(-c3cncnc3)ccc2S1(=O)=O,-0.771%
2,Nc1ccc(C(=O)Nc2ccccc2N)cc1,43.3% (active)
3,CC1(C)OC(=O)C2=C(CC(c3ccccc3)OC2CCc2ccccc2)O1 (stereo unspecified),3.89%
4,C/C(COc1ccccc1)=N\NC(=O)c1nnn(-c2nonc2N)c1-c1ccc(C)cc1,4.25%
5,Cc1nc2ccccc2nc1CC(O)(c1ccccc1)c1ccccc1,-2.04%
6,COc1ccc(-c2nnc(NC(=O)CS(=O)(=O)c3ccc(Cl)cc3)o2)c(OC)c1,-10.8%
7,CC1CCCN(C(=O)CN2C(=O)c3ccccc3S2(=O)=O)C1 (stereo unspecified),-11.4%
8,COc1cc2ccccc2cc1C(=O)Nc1ccccc1C,-76.9%
9,Cc1ccc(-c2cc(C(=O)N/N=C/C=C/c3ccco3)c3ccccc3n2)cc1C,60.7% (active)
10,COc1ccc(Cl)cc1NC(=O)CN(C)C(=O)c1cn(-c2ccccc2)nc1-c1cccs1,2.49%
11,CC1CC(NC(=S)N(C)C)CC(C)(C)C1 (stereo unspecified),-2.42%
12,CC(=NNC(N)=O)C1CC2CCC1CC2 (stereo unspecified),4.52%
13,C/C(=N\OCC(=O)O)c1ccc(Cl)cc1,-9.17%
14,O=C(Nc1ccc(N2CCN(C(=O)c3cccs3)CC2)cc1)c1cccnc1Cl,6.16%
15,Cc1ccc(C(=O)NNC2=Nc3cc([N+](=O)[O-])ccc3OC2)cc1,-21.3%
16,CCN(Cc1ccncc1)C(=O)CCc1ccccc1,78.9% (active)
17,CC1(C)CN(Cc2cccnc2)C(=O)[C@H]1CC(=O)Nc1ccc(Br)cc1,-4.33%
18,CNC(=O)c1csc(Cc2c(Cl)sc3ccc(Cl)cc23)n1,54.8% (active)
19,S=C(Nc1cccnc1)Nc1ccccn1,-5.41%

row,Compound,inhibition
1,COCC(=O)N(C)C[C@H]1Oc2cc(Br)ccc2S(=O)(=O)N([C@H](C)CO)C[C@H]1C,0.42%
2,COCOCCn1cc(CN2CCS(=O)(=O)N(Cc3ccc(-c4ccccc4)cc3)C(CC(C)C)C2=O)nn1 (stereo unspecified),1.98%
3,COc1cc(C(=O)N2CCOC23CCN(Cc2ccccc2)CC3)cc(OC)c1OC,4.75%
4,O=C(Nc1ccc2c(c1)[C@@H]1C[C@@H](CC(=O)N3CCCCC3)O[C@@H](CO)[C@@H]1O2)NC1CCCCC1,1.38%
5,COc1ccc(C2=Nc3cc(C)ccc3OC2)cc1,91.3% (active)
6,COc1ccc(Nc2ncnc3ccc(Br)cc23)c(OC)c1,69.1% (active)
7,O=C(Nc1ccc(Cl)cn1)c1ccccc1-c1ccccc1,3.03%
8,NC1=CC(=O)C(=O)c2cccnc21,12.1%
9,O=C(c1cc2cc(Br)cc(Br)c2oc1=O)N1CCOCC1,83.6% (active)
10,CC(=O)N1CCCc2cc(S(=O)(=O)CCC(=O)N3CCN(c4ccccc4)CC3)ccc21,-0.617%
11,COc1cc(CNC2CCCC2)c(Br)cc1OCc1ccccc1,-15.5%
12,COc1cc2ccccc2cc1C(=O)N1CCOCC1,25.1%
13,CC(C)(C)Nc1nc(-c2ccccn2)nc2ccccc12,45.7% (active)
14,Cc1nc2ccccc2c(C(=O)O)c1-c1ccccn1,3.33%
15,CC[C@]1(C(=O)OC)[C@H]2C(=O)N(Cc3ccccc3)C(=O)[C@H]2[C@H]2CN=C(SCc3ccccc3)N21,-0.0665%
16,COCCNC(=O)CSc1nc(N)c(NC(=O)c2ccco2)c(=O)[nH]1,2.34%
17,COc1ccc(/C=C2\CCc3ccccc3C2=O)c(OC)c1OC,-2.98%
18,COc1ncnc2c1ncn2CCCNCCN1CCOCC1,-1.37%
